# Unmarked numbers belong to inactive results. Records with an inconclusive call do not appear. Active and inactive are the calls of the source. Unless noted, the rule behind the calls is not given here.
# What was measured:
# [1] = circadian clock period modulators, cell-based, LOPAC library, luminescence reporter (AID 2774); details: circadian reporter cells, at 7 µM, actives lie on both sides;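 note: values are relative to mean of DMSO wells on each plate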
# [2] = hESC survival regulators, cell-based (AID 493140); details: human embryonic stem cell survival screen; hits give high values;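 note: cells exposed to compounds for four days before counting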
# [3] = target: ATP-dependent translocase ABCB1 (Homo sapiens) (UniProt P08183); experiment: MDR1 (ABCB1) efflux transporter inhibition, cell-based (AID 377; in the data active = fluorescence slope change above about 50%); details: MDR1-expressing cells, fluorescent substrate accumulation slope; hits give high values; concentration not given here
# Chain of ATP-dependent translocase ABCB1 (Homo sapiens) (P08183 whole entry, looked up): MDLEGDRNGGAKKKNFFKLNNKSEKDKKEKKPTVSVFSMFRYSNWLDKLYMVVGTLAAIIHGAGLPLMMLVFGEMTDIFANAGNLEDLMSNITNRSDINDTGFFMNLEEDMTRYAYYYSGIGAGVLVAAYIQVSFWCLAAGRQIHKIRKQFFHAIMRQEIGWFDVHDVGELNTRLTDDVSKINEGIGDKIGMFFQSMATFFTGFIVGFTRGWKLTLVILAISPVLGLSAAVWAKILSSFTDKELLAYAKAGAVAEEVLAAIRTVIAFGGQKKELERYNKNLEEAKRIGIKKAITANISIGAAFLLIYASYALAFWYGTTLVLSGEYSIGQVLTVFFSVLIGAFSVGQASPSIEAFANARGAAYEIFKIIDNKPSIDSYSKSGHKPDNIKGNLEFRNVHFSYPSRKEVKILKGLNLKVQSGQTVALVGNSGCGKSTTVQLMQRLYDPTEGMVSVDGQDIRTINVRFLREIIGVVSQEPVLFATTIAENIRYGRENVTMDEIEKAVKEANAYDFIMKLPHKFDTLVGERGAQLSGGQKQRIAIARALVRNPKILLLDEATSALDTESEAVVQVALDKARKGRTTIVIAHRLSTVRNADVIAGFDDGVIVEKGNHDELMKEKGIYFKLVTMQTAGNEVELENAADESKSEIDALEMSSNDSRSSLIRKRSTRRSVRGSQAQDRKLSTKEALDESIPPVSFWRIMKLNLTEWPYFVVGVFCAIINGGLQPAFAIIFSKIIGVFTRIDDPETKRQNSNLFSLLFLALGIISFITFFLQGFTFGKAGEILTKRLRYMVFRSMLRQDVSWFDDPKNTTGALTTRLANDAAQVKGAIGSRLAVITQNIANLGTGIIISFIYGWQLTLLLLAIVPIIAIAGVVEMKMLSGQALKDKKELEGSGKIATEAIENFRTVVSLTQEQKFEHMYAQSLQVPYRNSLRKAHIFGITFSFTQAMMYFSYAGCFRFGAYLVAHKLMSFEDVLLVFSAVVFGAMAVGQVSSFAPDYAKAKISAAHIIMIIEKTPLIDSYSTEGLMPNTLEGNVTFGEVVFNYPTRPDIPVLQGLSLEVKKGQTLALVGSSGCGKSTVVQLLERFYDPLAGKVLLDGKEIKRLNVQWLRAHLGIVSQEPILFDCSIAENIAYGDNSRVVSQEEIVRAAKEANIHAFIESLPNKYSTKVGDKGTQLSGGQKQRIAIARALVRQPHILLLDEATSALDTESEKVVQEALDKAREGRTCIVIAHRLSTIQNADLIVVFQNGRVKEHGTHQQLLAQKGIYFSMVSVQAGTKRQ
Structure (SMILES),period change [1] [h],survival [2],fluorescence slope change [3]
CNC1(C)C2CCC(C2)C1(C)C (stereo not drawn),0.19,42,–
CCOC(=O)c1ncn2c1CN(C)C(=O)c1cc(F)ccc1-2,-0.15,–,–
CO[C@@]1(NC(=O)CSCC#N)C(=O)N2C(C(=O)O)=C(CSc3nnnn3C)CS[C@@H]21,-0.07,4.83,20.3%
OCc1cc(C(O)CNCCCCCCOCCCCc2ccccc2)ccc1O (stereo not drawn),-0.06,–,–
CCOC(=O)C1=C[C@]2(CC)CCCN3CCc4c(n1c1ccccc41)[C@@H]32,0,5.33,107% (active)
CCN1CCC[C@H]1CNC(=O)c1c(O)c(Cl)cc(Cl)c1OC,-0.03,–,–
CC(=O)[C@]1(O)Cc2c(O)c3c(c(O)c2[C@@H](O[C@H]2C[C@H](N)[C@H](O)[C@H](C)O2)C1)C(=O)c1ccccc1C3=O,-1.6,–,–
Cc1cnc(NC(=O)C2=C(O)c3ccccc3S(=O)(=O)N2C)s1,-0.06,–,–
NC(N)=NC(=O)Cc1c(Cl)cccc1Cl,0.09,7.33,82% (active)
CN1C(C)(C)CCCC1(C)C,-0.07,3.5,17%
O=C(CCNNC(=O)c1ccncc1)NCc1ccccc1,-0.045,17.5,–
C[C@]12C=CC(=O)C=C1CC[C@H]1[C@@H]3C[C@@H](O)[C@](O)(C(=O)CO)[C@@]3(C)C[C@H](O)[C@@]12F,-0.51,13.9,27%
COc1cc(C(=O)OCCCN2CCCN(CCCOC(=O)c3cc(OC)c(OC)c(OC)c3)CC2)cc(OC)c1OC,-0.025,9.25,100% (active)
CC(=O)OC(C)C[N+](C)(C)C (stereo not drawn),-0.04,1.33,-0.2%
NC(N)=N/N=C/c1c(Cl)cccc1Cl,0.195,17.8,70.4% (active)
COc1cc(-c2ccc(=O)[nH]n2)ccc1OC(F)F,-0.1,1.92,–
CC1(C)NC(=O)N(c2ccc([N+](=O)[O-])c(C(F)(F)F)c2)C1=O,0.085,0.917,–
CCc1oc2ccccc2c1C(=O)c1cc(Br)c(O)c(Br)c1,–,13.1,56.7% (active)
CC1(C)O[C@@H]2C[C@H]3[C@@H]4CCC5=CC(=O)CC[C@]5(C)[C@@]4(F)[C@@H](O)C[C@]3(C)[C@]2(C(=O)CCl)O1,–,5.5,26.3%
CCCCCN(CCCCC)C(=O)C(CCC(=O)O)NC(=O)c1ccc(Cl)c(Cl)c1 (stereo not drawn),0.13,1.92,–
O=C(O)/C=C/c1ccc(Cn2ccnc2)cc1,–,12.1,–
CCOC(=O)OC(C)OC(=O)[C@@H]1N2C(=O)[C@@H](NC(=O)[C@H](N)c3ccccc3)[C@H]2SC1(C)C (stereo partly drawn),–,16.9,97.9% (active)
Nc1ncnc2c1ncn2[C@@H]1O[C@H](COP(=O)(O)O)[C@@H](O)[C@H]1O,–,7.33,73% (active)
Oc1cc(O)c2c(c1)O[C@H](c1ccc(O)c(O)c1)[C@H](O)C2,–,–,-0.6%
CC[N+](C)(C)Cc1ccccc1Br,0.095,6.92,–
CC1CC(OC(=O)C(O)c2ccccc2)CC(C)(C)N1C (stereo not drawn),–,2.33,23.1%
CC(=O)[C@@]1(O)CC[C@H]2[C@@H]3C[C@H](C)C4=CC(=O)C=C[C@]4(C)[C@@]3(F)[C@@H](O)C[C@@]21C,–,6.17,10.7%

Structure (SMILES),period change [1] [h],survival [2],fluorescence slope change [3]
CCCCNc1c(C(=O)OCC)c(C)nc2c1cnn2CC,0.105,17.3,–
COc1cc(OC)c(C(=O)CCCN2CCCC2)c(OC)c1,–,9.58,82.5% (active)
Nc1ccn([C@H]2CC[C@@H](CO)O2)c(=O)n1,-0.095,9,–
Cc1ccc(S(=O)(=O)NC(=O)NN2CC3CCCC3C2)cc1 (stereo not drawn),–,5.67,10.5%
COc1cc(C)nc(-n2nc(C)cc2OC)n1,–,33.2,–
Nc1ccc(O)c(C(=O)O)c1,–,4.33,–
CN1CCCCC1CCN1c2ccccc2Sc2ccc(S(C)=O)cc21 (stereo not drawn),–,3.42,54.4% (active)
CCOC(=O)n1ccn(C)c1=S,–,11.8,99.3% (active)
Cc1nc2n(c(=O)c1CCN1CCC(c3noc4cc(F)ccc34)CC1)CCCC2,0.015,5,–
C[C@]12CC[C@@H]3c4ccc(O)cc4CC[C@H]3[C@@H]1CCC2=O,-0.125,2.5,–
COc1cc2c3cc1Oc1cc(ccc1O)C[C@@H]1c4c(cc(OC)c(O)c4Oc4ccc(cc4)C[C@@H]3N(C)CC2)CC[N+]1(C)C,–,–,8.4%
C[C@@H]1C[C@H]2[C@@H]3C[C@H](F)C4=CC(=O)C=C[C@]4(C)[C@@]3(F)[C@@H](O)C[C@]2(C)[C@@]1(O)C(=O)CO,–,2.17,57.3% (active)
CC(=O)OCC(=O)[C@@]1(O)[C@H](C)C[C@H]2[C@@H]3CCC4=CC(=O)C=C[C@]4(C)[C@@]3(F)[C@@H](O)C[C@@]21C,–,16.5,109% (active)
CN1CCN(C(c2ccccc2)c2ccccc2)CC1,–,4.58,59.4% (active)
Cc1[nH]c(=O)c(C#N)cc1-c1ccncc1,-0.005,9.17,–
COCCCC/C(=N\OCCN)c1ccc(C(F)(F)F)cc1,-0.015,6.67,–
COc1ccc2nc(S(=O)Cc3ncc(C)c(OC)c3C)[nH]c2c1 (stereo not drawn),–,10.2,50.5% (active)
CC[C@]12CCCN3CCc4c(n(c5ccccc45)[C@@](O)(C(=O)OC)C1)[C@@H]32,–,10.1,8.1%
COc1cc2nc(N3CCN(C(=O)C4CCCO4)CC3)nc(N)c2cc1OC (stereo not drawn),0.02,3.75,–
CCN(CCCc1ccccc1)CCCc1ccccc1,–,6.17,72.6% (active)
COc1ccccc1N1CCN(CC(O)COc2cccc3ccccc23)CC1 (stereo not drawn),0.04,8.25,–
c1cnc(N2CCN(Cc3ccc4c(c3)OCO4)CC2)nc1,-0.05,3.67,–
Nc1ccc(S(=O)(=O)Nc2ccc(Cl)nn2)cc1,–,5.17,-13.4%
NC(N)=Nc1nc(CSCC/C(N)=N/S(N)(=O)=O)cs1,-0.03,16.5,–
Cc1cc2c(C(C)C)c(O)c(O)c(C=O)c2c(O)c1-c1c(C)cc2c(C(C)C)c(O)c(O)c(C=O)c2c1O,–,5.5,93.5% (active)
CCCCN(CCCC)CCC(O)c1cc2c(Cl)cc(Cl)cc2c2cc(C(F)(F)F)ccc12 (stereo not drawn),–,1.5,–

# Source: PubChem BioAssay
